In assay [1] the target is Nuclear receptor coactivator 1 (Homo sapiens) (UniProt Q15788). The experiment in a line: NCOA1 GAL4-fusion reporter inhibition – cell-based, luminescence, quadruplicate, confirmation (AID 588820).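 Note: 0% = DMSO wells and 100% = gossypol 36 µM treated wells.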 The settings on record: HEK293 GAL4-SRC1 luciferase reporter, at 3.6 µM, active compounds read high.
Assay [2] in a line: repression of VP16-driven luciferase reporter – cell-based, luminescence, high throughput, counter-screen for SRC1 inhibitor project (AID 588824; in the data active = inhibition above about 25%). The settings on record: cell-based VP16 transactivation luciferase luminescence; at 3.6 µM; active compounds read high.

Unmarked numbers belong to inactive results. Activity calls are given as the source filed them.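 Rule for the calls, unless noted: active = mean inhibition above 46.68%, the untreated control wells mean plus 3 SD; inactive = the rest.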

Chain of Nuclear receptor coactivator 1 (Homo sapiens) (Q15788 whole entry, looked up, the tested form may be a part): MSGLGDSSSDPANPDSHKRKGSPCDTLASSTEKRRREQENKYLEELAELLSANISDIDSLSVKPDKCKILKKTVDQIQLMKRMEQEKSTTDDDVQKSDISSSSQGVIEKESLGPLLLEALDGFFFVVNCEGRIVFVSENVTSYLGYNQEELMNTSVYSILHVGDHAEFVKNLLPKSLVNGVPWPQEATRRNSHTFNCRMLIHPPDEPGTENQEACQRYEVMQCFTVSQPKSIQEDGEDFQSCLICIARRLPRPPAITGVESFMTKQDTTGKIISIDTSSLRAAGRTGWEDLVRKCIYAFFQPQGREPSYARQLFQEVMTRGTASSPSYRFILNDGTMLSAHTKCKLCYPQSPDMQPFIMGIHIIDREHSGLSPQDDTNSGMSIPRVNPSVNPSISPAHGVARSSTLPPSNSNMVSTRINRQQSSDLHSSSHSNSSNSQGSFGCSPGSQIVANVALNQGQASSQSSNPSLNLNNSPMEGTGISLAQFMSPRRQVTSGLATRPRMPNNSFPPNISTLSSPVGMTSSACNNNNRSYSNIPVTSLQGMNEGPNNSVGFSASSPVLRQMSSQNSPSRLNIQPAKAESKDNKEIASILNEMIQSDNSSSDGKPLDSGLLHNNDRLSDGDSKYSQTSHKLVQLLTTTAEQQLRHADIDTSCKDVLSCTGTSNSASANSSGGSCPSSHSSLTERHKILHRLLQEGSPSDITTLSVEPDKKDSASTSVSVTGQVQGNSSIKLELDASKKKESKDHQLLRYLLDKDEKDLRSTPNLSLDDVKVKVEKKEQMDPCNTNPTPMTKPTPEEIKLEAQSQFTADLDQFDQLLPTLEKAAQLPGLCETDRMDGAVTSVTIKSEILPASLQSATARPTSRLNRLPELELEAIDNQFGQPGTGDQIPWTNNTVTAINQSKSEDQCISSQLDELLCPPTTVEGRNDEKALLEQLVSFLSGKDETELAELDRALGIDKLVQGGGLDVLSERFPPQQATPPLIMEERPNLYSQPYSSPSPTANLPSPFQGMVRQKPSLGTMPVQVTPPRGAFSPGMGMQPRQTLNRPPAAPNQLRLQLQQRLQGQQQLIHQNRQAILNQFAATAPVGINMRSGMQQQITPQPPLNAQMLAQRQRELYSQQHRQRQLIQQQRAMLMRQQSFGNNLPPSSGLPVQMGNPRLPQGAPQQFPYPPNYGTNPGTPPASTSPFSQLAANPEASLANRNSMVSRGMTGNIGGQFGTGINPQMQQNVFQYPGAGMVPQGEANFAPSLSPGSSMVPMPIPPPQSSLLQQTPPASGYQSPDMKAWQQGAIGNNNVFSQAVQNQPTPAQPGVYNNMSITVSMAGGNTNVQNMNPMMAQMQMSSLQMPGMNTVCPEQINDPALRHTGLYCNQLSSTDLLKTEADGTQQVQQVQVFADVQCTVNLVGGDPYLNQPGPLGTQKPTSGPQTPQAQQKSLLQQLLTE

On to `O=C1C2C3C=CC(C3)C2C(=O)N1CN(Cc1ccccc1)CN1C(=O)C2C3C=CC(C3)C2C1=O` (stereo unspecified), for which the results for the inhibition in assay [1] and in assay [2] were -20.9% and -14.3%, respectively.
Taken in the same sequence, the figures for `CCOC(=O)c1cc(C#N)c(SCC(=O)OC)[nH]c1=O` were 1.73% and -9.78%.
For the molecule `CCCCCCN1C2=NCCCN2c2ccccc21`, the results for the inhibition in assay [1] and in assay [2] were 1.1% and 10.4%, respectively.
In the same order, the values of `c1ccc(CC2CCN(c3ncnc4sccc34)CC2)cc1` are -13.8% and 29.4% (active).
Regarding `CCCCc1ccc(NC(=O)c2ccc(N(C)S(C)(=O)=O)cc2)cc1`, the values for the inhibition in assay [1] and in assay [2] were -25.4% and 31.3% (active), respectively.
Turning to `CCOC(=O)Cc1csc(SCC(=O)c2c(N)n(CC(C)C)c(=O)n(C)c2=O)n1`, the inhibition in assay [1] was -7.3%; in assay [2] it was 26.3% (active).
In the same order, the values of `O=C(O)CNC(=O)c1cccc(C(F)(F)F)c1` are -9.63% and -6.05%.
In the same order, the values of `CC(CC(=O)Nc1ccc(Cl)c(S(=O)(=O)N2CCOCC2)c1)c1ccccc1` (stereo unspecified) are 1.13% and 38.6% (active).
In the same order, the values of `Cc1cccnc1NC(=O)c1cccc(S(=O)(=O)NCc2ccccc2)c1` are -10.8% and 3%.
As for `CCCCC(=O)NC(c1ccc(N(CC)CC)cc1)c1ccc2cccnc2c1O` (stereo unspecified), the inhibition was 69.3% (active) in assay [1] and 63.8% (active) in assay [2].
Taken in the same sequence, the figures for `O=C(CSc1nc2[nH]ncc2c(=O)[nH]1)N1CCCCC1` were -8.66% and -6.86%.
Taken in the same sequence, the figures for `COCCn1c(C)cc(C(=O)CSc2nc3ccccc3s2)c1C` were -45.7% and 6.14%.
Taken in the same sequence, the figures for `Brc1ccc2ncnc(NCc3ccco3)c2c1` were 32.1% and 31.2% (active).
For `CCOC(=O)N1CCN(Cc2nc(Cc3cccc(C(F)(F)F)c3)no2)CC1`, the inhibition in assay [1] is -24.9%; in assay [2] it was -12.2%.
`Cc1sc2ncnc(N3CCC(C(=O)Nc4cc(S(C)(=O)=O)ccc4Cl)CC3)c2c1C`: the inhibition in assay [1] is 14.9%; in assay [2], 9.27%.
In the case of `O=C(c1cc(COc2c(F)cccc2F)on1)N1CCC(c2ccncc2)CC1`, the inhibition in assay [1] is -8.98%; in assay [2], 19.7%.
For the molecule `COc1ccc(CN2CCN(C(=O)c3ccc(S(=O)(=O)N4CCCCCC4)cc3)CC2)cc1`, the results for the inhibition in assay [1] and in assay [2] were -2.25% and 25.6% (active), respectively.
For `CCNC(=O)C1(C)CCCN(Cc2ccc3ccccc3c2Br)C1` (stereo unspecified), the inhibition in assay [1] was 11%; in assay [2], 13.3%.
Regarding `COc1ccc2c(c1)c(C(=O)CN1CCN(Cc3ccccc3)CC1)c(C)n2C`, the inhibition in assay [1] is -13.6%; in assay [2], -0.22%.
In the same order, the values of `N#CCCN(C(=O)COC(=O)c1ccc2c(=O)n3c(nc2c1)CCC3)c1ccc(F)cc1` are -14.7% and 2.54%.
Regarding `COc1ccc(CNc2nc(C)cc(C)c2C#N)cc1`, the inhibition in assay [1] was -9.61%; in assay [2], -3.68%.
`Cc1ccccc1-n1nc(C)c2c1N=C1C(Cl)=CC(Cl)=CN1C2c1ccc(C(=O)O)cc1` (stereo unspecified): the inhibition in assay [1] is -9.32%; in assay [2] it was -14.1%.
Taken in the same sequence, the figures for `O=C(Nc1ccccc1)c1ccc(S(=O)(=O)NCc2cccnc2)cc1` were -8.68% and 0.28%.
Taken in the same sequence, the figures for `Cc1cc([N+](=O)[O-])nn1CCCC(=O)Nc1ccc(Cl)cc1Cl` were -11.6% and -4.49%.
Taken in the same sequence, the figures for `COc1ccc(-n2nc(C(=O)NCC(=O)Nc3cc(OC)c(OC)c(OC)c3)c3ccccc3c2=O)cc1OC` were -43.4% and -6.14%.
Consider `O=C(c1ccccc1)N1CCN(Cc2ccc3c(c2)OCO3)CC1`, for which the values for the inhibition in assay [1] and in assay [2] were 0.9% and 3.86%, respectively.
In the same order, the values of `O=C(NNc1ccnc2cc(Cl)ccc12)C1CCCCC1` are -34.1% and 31.1% (active).
With `Cc1ccc(C2C3=C(CC(C)(C)CC3=O)OC3=C2C(=O)CC(C)(C)C3)cc1`, the inhibition is 0% in assay [1] and 3.31% in assay [2].
Taken in the same sequence, the figures for `O=C(CNC(=O)Cc1ccccc1)N=Nc1c(O)n(Cc2ccc3c(c2)OCO3)c2ccccc12` were 3.52% and 3.04%.
In the same order, the values of `CCN(CC)S(=O)(=O)c1cccc(C(=O)OCC(=O)Nc2ccc3c(c2)c2ccccc2n3CC)c1` are -11.9% and 24.3%.
As to `CC(C)C(=O)NC(Nc1cccc([N+](=O)[O-])c1)C(Cl)(Cl)Cl` (stereo unspecified), the results for the inhibition in assay [1] and in assay [2] were 1.13% and 0.4%, respectively.
In the case of `CCCCCOC(=O)C1=C(C)NC(=O)NC1c1ccc([N+](=O)[O-])cc1` (stereo unspecified), the inhibition is -6.01% in assay [1] and 2.27% in assay [2].
In the same order, the values of `C[C@H]1CN([C@@H](C)CO)C(=O)CCCn2nncc2CO[C@H]1CN(C)C(=O)C1CCCCC1` are -19.8% and -11.3%.
Taken in the same sequence, the figures for `O=C(NC1CC(=O)N(c2ccccc2)C1)C1CC1` (stereo unspecified) were -3.45% and -9.3%.
Taken in the same sequence, the figures for `Cc1ccccc1COc1cccc(/C=N/NC(=O)c2nnn(-c3nonc3N)c2C)c1` were 7.5% and 18.5%.
On to `CCOC(=O)c1ccc(S(=O)(=O)N2CCN(C(C)=O)CC2)cc1`, for which the inhibition in assay [1] is -14.4%; in assay [2], -6.09%.
On to `CN(C)C(=O)c1ccc(-c2n[nH]c(=O)c3ccccc23)cc1`, for which the inhibition in assay [1] is 34.3%; in assay [2] it was 18.3%.
Take `O=C(c1ccccc1)C1CCN(C(=O)c2cccs2)CC1`: the inhibition in assay [1] was -10%; in assay [2], -0.27%.

The record behind these values is PubChem BioAssay.
